Screening results: PubChem, National Center for Advancing Translational Sciences (NCATS)
TDP1 cell CPT = qHTS for Inhibitors of human tyrosyl-DNA phosphodiesterase 1 (TDP1): qHTS in cells in presence of CPT | chicken DT40 Tdp1-/-;hTDP1 cells + 20 nM CPT, ATP luminescence, 48 h | Potency, µM (top dose mostly 46.2 µM), inactives show at the highest dose activity change, negative = growth inhibition, usual class: inhibitors | hit rate 12% among 420,000 | AID 686979, 2013; note: potency is the fitted concentration of half-maximal effect; % is set by controls: 0 for no effect and ±100 for the full control effect; nearly all actives have a fitted effect of over 55% in size
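Chicken DT40 Tdp1-/- cells complemented with human TDP1, 400 cells/well, exposed to compounds plus 20 nM camptothecin for at least 48 h at 37 C; viability read as ATP content by CellTiter-Glo luminescence.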
TDP1 block = qHTS Assay for Inhibitors of Tyrosyl-DNA Phosphodiesterase (TDP1); Potency, µM (top dose mostly 130 µM), for inactives: at the top dose activity change, negative = inhibition, most hits filed as inhibitors; hit rate 0.28% among 350,000; Tyrosyl-DNA phosphodiesterase 1 (Homo sapiens), Q9NUW8; recombinant TDP1, AlphaScreen DNA substrate cleavage; note: potency is the fitted concentration of half-maximal effect; % is set by controls: 0 for no effect and ±100 for the full control effect; nearly all actives have a fitted effect of over 40% in size
Target sequence (Q9NUW8 whole entry, looked up): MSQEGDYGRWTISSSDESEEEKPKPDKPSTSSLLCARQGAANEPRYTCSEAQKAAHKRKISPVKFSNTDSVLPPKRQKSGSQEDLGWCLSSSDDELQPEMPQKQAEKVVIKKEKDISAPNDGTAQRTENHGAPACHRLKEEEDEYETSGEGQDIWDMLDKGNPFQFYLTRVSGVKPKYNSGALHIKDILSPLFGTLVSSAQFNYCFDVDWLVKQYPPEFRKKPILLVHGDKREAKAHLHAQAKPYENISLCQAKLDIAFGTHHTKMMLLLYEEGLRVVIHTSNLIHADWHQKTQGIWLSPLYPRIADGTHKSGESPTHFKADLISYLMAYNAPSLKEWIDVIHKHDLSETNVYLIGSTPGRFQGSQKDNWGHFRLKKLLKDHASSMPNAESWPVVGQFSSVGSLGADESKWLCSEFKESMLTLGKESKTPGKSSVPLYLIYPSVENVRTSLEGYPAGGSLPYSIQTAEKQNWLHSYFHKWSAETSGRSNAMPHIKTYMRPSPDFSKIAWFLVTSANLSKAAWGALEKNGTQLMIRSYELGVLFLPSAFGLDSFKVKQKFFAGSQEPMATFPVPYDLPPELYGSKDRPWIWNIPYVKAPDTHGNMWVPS
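Recombinant human Tdp1 (E. coli-expressed, 1 nM final) preincubated with compounds 15 min at room temperature, then 5'-biotin/3'-phosphotyrosine-FITC DNA substrate (15 nM final) added for 5 min. AlphaScreen beads (10 ug/ml final) added 10 min; cleavage lowers signal.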
uPA generation = qHTS for Inhibitors of Cell Surface uPA Generation. hit rate 0.31% among 330,000. cell surface uPA generation assay, qHTS. Potency, µM (titrated, usually from 38.3 µM), for the others: at the top dose activity change, negative = inhibition, actives largely listed as inhibitors; active = well fitted inhibition curve with a large enough effect; inconclusive = small, poorly fitted or top-dose-only effect; inactive = no such curve, though single readings can be large or run the other way; tested in mouse RAW 264.7 cells; note: potency is the fitted concentration of half-maximal effect; % is set by controls: 0 for no effect and ±100 for the full control effect; nearly all actives have a fitted effect of over 55% in size
DT40 TDP1 no CPT = qHTS for Inhibitors of human tyrosyl-DNA phosphodiesterase 1 (TDP1): qHTS in cells in absence of CPT | DT40 Tdp1-/- hTDP1 cells, no CPT, ATP luminescence, 48 h | hit rate 15% among 420,000 | AID 686978, 2013 | Potency, µM (highest dose often 46.2 µM), inactives show at the top dose activity change, negative = growth inhibition, most hits filed as inhibitors; note: potency is the fitted concentration of half-maximal effect; % is set by controls: 0 for no effect and ±100 for the full control effect; nearly all actives have a fitted effect of over 55% in size
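Chicken DT40 Tdp1-/- cells complemented with human TDP1, screened without camptothecin (DMSO vehicle only), 400 cells/well. Compounds pin-transferred, cells incubated at 37 °C for at least 48 hr. Growth read as ATP-dependent luminescence (CellTiter-Glo, 30 min at RT).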
miR-21 act = qHTS Assay for Modulators of miRNAs and/orActivators of miR-21. 340,000 tested, under 10 active. HeLa miR-21 FLuc reporter, luciferase, 48 h. AID 2288, 2010. Potency, µM (doses to about 38.3 µM), inactives show top-dose activity change, positive = activation, usual class: activators;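 note: % of control where 0% means no effect; miR-21 action dims this reporter so a rising signal means less miR-21 action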
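HeLa cells stably expressing CMV-driven firefly luciferase with a downstream miR-21 binding sequence, endogenously expressing miR-21, were treated with titrations (up to about 40uM final) for 48 hours at 37 degree Celsius. Luciferase luminescence was read after lysis.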
* hit, by the source's call; ? = inconclusive; / = no result shown; ! = not active in a repeat; [ ] = remark or other dose. This is a sample that favours compounds with a hit; in the whole collection about 16% have one here. Unless noted, calls come from the whole dose curve; as a rule, active = well fitted curve in the direction sought with a large enough effect; inconclusive = small, poorly fitted or top-dose-only effect, or another doubt; inactive = no such curve, though single readings can be large; an effect the other way counts as inactive or inconclusive.

SMILES | TDP1 cell CPT | TDP1 block | uPA generation | DT40 TDP1 no CPT | miR-21 act
CC1=N/C(=C\c2ccc([N+](=O)[O-])cc2)C(=O)N1c1ccc(F)cc1F | ? | / | 0% | 18µM* | -3%
C=CCOc1ccc(/C=C2\SC(=S)N(NS(=O)(=O)c3ccccc3)C2=O)cc1 | -3% | / | 1% | 4% | -3%
COc1ccc(CCC(=O)NCCc2ccc(OC)c(OC)c2)cc1 | 1% | / | 2% | 21% | -2%
O=C(O)/C=C/C(=O)Nc1ccc(-n2nccc2C(F)(F)F)cc1 | 1% | / | 1% | 8% | -10%
CCCCN(CCCC)CCCNC(=O)Cn1cc2c(n1)-c1c(oc(C(=O)N3CCCC3)c1C)CC2 | ? | 4% | -14% | ? | 1%
CCOC(=O)c1ccc(CN(Cc2ccccc2C)S(=O)(=O)c2ccc(C(C)(C)C)cc2)cc1 | ? | 3% | / | 18µM* | -2%
COc1ccc(OC)c(CNc2ncnc3onc(-c4ccc(Cl)cc4)c23)c1 | 2.6µM* | 9% | / | 2.9µM* | 22%
CN(Cc1ccccc1)C(=O)c1ccc2c(c1)OCO2 | 4% | 3% | -4% | -6% | -20%
CC1CC(=O)c2cnc(N3CCOCC3)nc2C1 (configuration not stated) | -13% | 0% | / | -14% | -12%
COc1cccc(OCCSc2nc(N)cc(N)n2)c1 | ? | 4% | -7% | 21µM* | -11%
O=C(O)C[C@H]1c2ccc(C(F)(F)F)cc2S(=O)(=O)N1C1CCCCC1 | 5% | / | -5% | -9% | /
COc1ccc(-n2c(=O)c(-c3cccs3)nc3cnc(N4CCOCC4)nc32)cc1 | ? | / | / | -3% | /
Cc1ccc(NC(=O)c2cccc3c2C(=O)N(C2CCCCC2)C3)c(C)c1 | -9% | 2% | 2% | ? | 2%
CC1=CCC2COC(c3ccc[n+](Cc4ccccc4)c3)C1C2 (configuration not stated) | 3.7µM* | 7% | -5% | 2.9µM* | 12%
COc1ccc(NC(=O)c2cc(S(=O)(=O)NCCC3=CCCCC3)ccc2F)cc1 | 26µM* | 10% | / | 23µM* | 26%
Cc1nnnn1/C(=C\c1ccccc1)C(=O)OCC(=O)Nc1cccc(S(=O)(=O)N(C)C)c1 | 10µM* | 2% | 8.9µM* | 7.3µM* | /
C=CCN(CC=C)S(=O)(=O)c1ccc(NC(=S)NC(=O)C2CC2)cc1 | 23µM* | 1% | 6% | 13µM* | 15%
CSc1ncccc1C(=O)N1CCc2nnc(C(NC(=O)c3ccoc3)C(C)C)n2CC1 (configuration not stated) | 0% | / | / | -1% | /
CCN1CCN(c2ccc(S(=O)(=O)N3CCCCC3)cc2NC(=O)/C=C/c2ccc(F)cc2)CC1 | ? | / | -9% | ? | /
COCc1cc(Sc2ccc(Cl)cc2)nc(C)n1 | ? | -3% | -3% | -9% | -12%
O=c1[nH][nH]c2c1C(c1ccc(Cl)c(Cl)c1)OC(CCc1ccccc1)C2 (configuration not stated) | 2% | / | / | -28% | /
Cc1ccc(NC(=O)CSc2ccc(Br)cc2)cc1S(=O)(=O)N1CCOCC1 | 18µM* | / | 3% | 26µM* | /
Cc1cc(C)c(NC(=O)CSc2nnc(-c3ccncc3)n2Cc2ccco2)c(C)c1 | 0% | 3% | 10% | 3% | -5%
O=C1C=CC(=O)N1c1ccc2ccccc2c1 | 4.1µM* | / | -8% | 5.2µM* | /
COc1ccc2c(CN3CCCCC3)cc(=O)oc2c1 | 5% | / | / | 0% | /
SMILES | TDP1 cell CPT | TDP1 block | uPA generation | DT40 TDP1 no CPT | miR-21 act
Oc1cccc(/C=N\Nc2nncc(-c3ccccc3)n2)c1 | ? | 6% | -10% | ? | -36%
CC1=C(C(=O)N(C(C)C)C(C)C)CC(CC(=O)NC2CCCC2)C(=O)N1Cc1ccc(C(C)(C)C)cc1 (configuration not stated) | 21µM* | / | / | 23µM* | /
CC(=O)c1ccc(N2CCN(C(=O)c3nn(Cc4ccccc4)c(=O)c4ccccc34)CC2)cc1 | ? | 8% | -1% | 18µM* | 11%
CCOC(=O)CSc1nc2cc(OC)ccc2cc1C#N | 16µM* | 5% | -11% | 23µM* | -45%
Cc1nc2c(nnn2Cc2ccccc2Cl)c(=O)[nH]1 | -6% | / | -16% | -25% | -5%
O=C(O)c1ccc2c(=O)n(-c3ccc(F)cc3)c(=S)[nH]c2c1 | -4% | -3% | 5% | 18% | 0%
COc1ccc2c(c1OC)C(=O)OC2C1c2c(cc3c(c2OC)OCO3)CCN1C (configuration not stated) | ? | 5% | ? | 18µM*! | 11%
COc1ccc(C(NC(=O)C2CCN(Cc3cc(OC)cc(OC)c3)CC2)c2ccccn2)cc1 (configuration not stated) | 2% | / | / | -29% | /
CCC(=O)Nc1cc(-c2nc3ccccc3s2)c(Cl)cc1Cl | -13% | 5% | / | -27% | -3%
CC1=C(C(=O)Nc2ccc(Cl)cc2)C(C(C)C)n2nc(SCc3ccc(Cl)cc3)nc2N1 (configuration not stated) | 16µM* | 5% | / | 23µM* | -1%
COc1ccccc1C(=O)Nc1nnc(-c2ccco2)s1 | ? | 50µM* | -26% | -24% | -59%
CC(OC(=O)c1cc2sccc2n1C)C(=O)NCc1ccc(F)cc1 (configuration not stated) | -23% | 7% | 2% | -27% | -1%
O=c1c2cc(N3CCOCC3)ccc2[nH]c(=S)n1Cc1ccco1 | ? | -5% | / | 21µM* | -19%
COc1ccc(C(=O)NNC(=O)C2CCCO2)cc1 (configuration not stated) | ? | / | 7% | -26% | -1%
Fc1ccc(Nc2ccnc(-c3ccccc3C(F)(F)F)n2)cc1 | 12µM* | / | / | ? | /
CN(C)CCC=C1c2ccccc2C=Cc2ccccc21 | ? | 11%[56.1 µM] | -28% | 15µM* | /
Cc1ccn2c(NC3CCCC3)c(-c3cccs3)nc2c1 | 15µM* | 5% | 1% | 23µM* | -32%
Cc1cccc(Sc2c([N+](=O)[O-])ncn2C)n1 | -5% | 4% | -5% | -15% | -3%
CCOc1ccc(N(Cc2cc3ccc(C)cc3[nH]c2=O)S(C)(=O)=O)cc1 | ? | 3% | / | -25% | -2%
COc1ccc(-c2ccc(CN3C(C(C)C)C(=O)N(Cc4cn(CCC5OCCCO5)nn4)CCS3(=O)=O)cc2)cn1 (configuration not stated) | 15µM* | / | / | 21µM* | /
O=C(Nc1cccnc1)c1ccc(Cl)c(S(=O)(=O)N2CCc3ccccc32)c1 | 22% | 6% | 2% | -18% | ?
